The text below walks through data of ChEMBL document CHEMBL4513216, “Probing the Open Global Health Chemical Diversity Library for Multistage-Active Starting Points for Next-Generation Antimalarials” (ACS Infect Dis, 2020).

Out of some 69,000 compounds screened, about 8,600 (12%) showed an effect of 50% or more. For the sample, strong results were picked, then their nearest neighbours and some compounds at random.

For this experiment, the system named is Plasmodium berghei. Kind of experiment: Screen against P. berghei liver stage (PbLuc), transformed with Luciferase, at 10uM. The settings on record: tested at 10 uM. It counts as functional, HepG2.
Turning to `C1CCC(NCC2(N3CCOCC3)CCSC2)C1` (configuration not stated), the INHIBITION amounted to 30.8%.

Consider `CCS(=O)(=O)N1CCC2(CN(c3cccc(F)c3)C(=O)CN2C)C1` (configuration not stated), for which the INHIBITION is given as 19.4%.

On to `O=C(NCC(O)c1ccc(F)cc1F)c1ccccc1F` (configuration not stated), for which the INHIBITION was determined as -57.9%.

Turning to `CN(C)CC(=O)N1CCc2ncnc(-c3ccoc3)c2CC1`, the INHIBITION is listed as 23.1%. The value for `O=C(c1ccn(-c2cccc(Cl)c2)n1)N1CCN(CCO)CC1` was -12.2%; that for `Cc1cccc(N2CCCN=C2NC(=O)c2cccc(Cl)c2)c1` was -25.5%. As for `CC(C)c1nccn1CCC(=O)N1CCCCC1c1ccn[nH]1` (configuration not stated), the figure is 30.95%; as for `COCC(=O)N1CCCC1c1nc(C)c2c(n1)N(CC(C)C)C(=O)CC2` (configuration not stated), -16.9%; as for `CCOc1ncccc1NC(=O)Nc1c(C)nn(C(C)C)c1C`, 56.8%.

`COCCN(Cc1sccc1C)C(=O)c1c(O)cccc1F`: the INHIBITION is on record as -15.6%. As to `Cc1cc(=O)[nH]c(-n2nc(C)c(CCC(=O)Nc3nc(C)cs3)c2C)n1`, the INHIBITION turned out to be 68.2%.

Consider `CNc1nccc(C2CCCCN2Cc2cnn3cccnc23)n1` (configuration not stated), for which the INHIBITION was -7.66%. The value for `O=C1CCC2(CCN(c3cccc(C(F)(F)F)n3)CC2)CN1CCO` was 47.9%; that for `O=C(NCCCc1nc(=O)[nH][nH]1)Nc1cccc(F)c1` was 48%; that for `Cc1noc(C)c1CC(=O)N1CCc2sccc2C1` was 19.2%. Regarding `Cc1cc(Br)oc1C(=O)N1CCN(CC(N)=O)CC1`, the INHIBITION is given as 20.9%. The value for `Cc1ncc(CN2CCN(C(=O)C3CCC3)[C@@H]3CS(=O)(=O)C[C@@H]32)cn1` was 14.8%; that for `CCCn1ncc2c(C(=O)Nc3cnn(CC)c3C)cc(C3CC3)nc21` was -9.98%.

Turning to `Cc1cc(C)cc(N(C)S(=O)(=O)c2cc(C(=O)O)cs2)c1`, the INHIBITION is 34.7%. As for `Cn1cc(CN2CCC3(CCC(C(=O)NCC4CC4)C3)CC2)cn1` (configuration not stated), the figure is 20.1%; as for `Cc1cccc(-c2noc(CN3CC(n4cc(C)cn4)C3)n2)c1`, 90%; as for `OC1(c2ccccc2F)CCN(Cc2ccccc2N2CCCC2)CC1`, 46.2%. As for `Fc1ccc2[nH]c3c(c2c1)CCN1C(c2ccccn2)N2CCC31CC2` (configuration not stated), the figure is -23.4%; as for `CC(=O)Nc1ncc(S(=O)(=O)N2CCOCC2)s1`, 21.7%; as for `O=C(CNc1cc(F)ccc1OCC1CCCO1)N1CCOCC1` (configuration not stated), 19.5%.

Consider `CSCC(=O)Nc1nccn1Cc1ccc(Br)cc1`, for which the INHIBITION is listed as 50.8%. With `COc1c(CNCc2ccc(S(C)(=O)=O)cc2)c(C)nn1C`, the INHIBITION came out at -31.8%. On to `COc1c(CNC2CCc3cc(Cl)ccc32)c(C)nn1C` (configuration not stated), for which the INHIBITION was 59%. `O=C(CNc1ccc(OC2CCOC2)cc1)NCc1ccc(F)cc1` (configuration not stated): the INHIBITION stood at -68.6%.

With `Cc1ncsc1CN1C[C@@H]2CCCO[C@@H]2[C@H](Nc2ccccn2)C1`, the INHIBITION is listed as 34.2%. The value for `CNCC(=O)N1CCCC(c2ccnc(Nc3cnccn3)n2)C1` (configuration not stated) was 15.9%; that for `O=C(NCCNc1cnccn1)c1scnc1Cl` was 53.3%; that for `Cc1ccc(C#N)c(N2CCCC(c3nccn3Cc3cscn3)C2)n1` (configuration not stated) was 56.7%. As for `Nc1nccc(C2CCN(CCO)C2)n1` (configuration not stated), the figure is 15.5%. Turning to `Cc1nc(Nc2cnccn2)cc(C2CCN(CCO)C2)n1` (configuration not stated), the INHIBITION was 23.2%. The value for `Cc1cc(C(F)F)nn1CC(=O)NCc1nccn1C` was 8.32%. As for `Cc1nc(CN(C)S(=O)(=O)c2ccccc2Br)no1`, the INHIBITION worked out at 58.1%. `Cc1cc(-c2cnc(N3CCCC(C)C3)nc2-c2cccnc2C)on1` (configuration not stated): the INHIBITION was 64.3%.

On to `Cc1noc(C)c1CN(C)C(=O)c1n[nH]c(N)c1-c1ccccc1`, for which the INHIBITION is given as -3.96%. The value for `CS(=O)(=O)N1C[C@H]2CC[C@@H](C1)N(C(=O)CCc1ccsc1)C2` was -34.8%; that for `Cc1cc(C2CCCCN2C(=O)c2ccsc2)nc2nccn12` (configuration not stated) was 71.3%.

In the case of `O=C(CN1CCCCC1Cn1cncn1)NCCc1ccsc1` (configuration not stated), the INHIBITION is on record as -81.3%. The value for `O=C(c1ccccn1)N1CCC(Cc2cnc3[nH]ccc3c2)CC1` was -12.2%; that for `Cn1nc(CNC(=O)C2CCCCC2)cc1C1CC1` was 13.6%. On to `CCc1ncncc1C(=O)N1CCCC(n2nc(C)nc2C)C1` (configuration not stated), for which the INHIBITION turned out to be -31.8%. Regarding `COC(=O)c1cccc(C(=O)N2CCN(c3ccc(Cl)cc3)CC2)n1`, the INHIBITION is -18.3%. As for `CCS(=O)(=O)N1CC[C@H]2C(=O)N(Cc3cccnc3)CCO[C@H]2C1`, the figure is -7.38%; as for `O=C1Nc2ccccc2CN(CC2CC2)C12CCNC2` (configuration not stated), 46.6%; as for `CCn1ncnc1CN1CCOC(Cc2cccc3ccccc23)C1` (configuration not stated), 44.3%.

Regarding `COCc1nc(CNC2CCCC(C)(C)C2)no1` (configuration not stated), the INHIBITION is 25.1%. Consider `Cc1cc(C)n(C2CCN(S(=O)(=O)N3CCC(C)CC3)CC2)n1`, for which the INHIBITION was found to be 19.3%. Take `Cc1nccn1-c1ccc(C(C)NCCc2ccccn2)cc1` (configuration not stated): the INHIBITION turned out to be 62.8%. On to `Cc1nn(C)c(N(C)C)c1CNCc1ccc2c(c1)OCO2`, for which the INHIBITION came out at 11.4%.

In the case of `CCOCCCNc1ncc(-c2cccc(F)c2)c(-c2nccn2C)n1`, the INHIBITION amounted to 8.12%. As to `Cn1cncc1-c1nnc([C@H]2CCN(CC(C)(C)C)C2)o1`, the INHIBITION was found to be 57.4%. Regarding `CN1CC2(CCN(C(=O)c3cc(-n4cccn4)ccc3Cl)CC2)OC1=O`, the INHIBITION amounted to 14.5%. `CCOCC1CN(C(=O)c2ccco2)Cc2cnn(CC)c21` (configuration not stated): the INHIBITION stood at 78.8%. As for `O=C(CSc1ccccc1F)NS(=O)(=O)c1ccc2c(c1)OCCO2`, the figure is 40.9%; as for `CN1CCCN(C(=O)c2nc3c(o2)CN(C(=O)c2cccnc2)C3)CC1`, 1.9%; as for `O=S(=O)(CCN1CCN(c2ccccc2O)CC1)c1ccc(Cl)cc1`, -36.3%.

For the compound `COc1nc2c(cc1C(=O)NCCc1nc3c(s1)CCC3)CCC2`, the INHIBITION amounted to -6.04%. Take `CCS(=O)(=O)CCN1CCC(N(C)Cc2ncc(C)o2)C1` (configuration not stated): the INHIBITION was determined as 74.4%. As for `CN(Cc1cc[nH]n1)C(=O)c1cccc(CCC(C)(C)O)c1`, the figure is 34.1%; as for `CC(C)NC(=O)C1CN(C(=O)Nc2cccc(F)c2)CC12CCOCC2` (configuration not stated), 17.1%; as for `O=C1COC2(CCN(C(=O)C3CC=CC3)CC2)CN1Cc1cccnc1`, -3.24%. As for `O=C(N1CCCC1)N1CCC2(CCCN(CCOc3ccccc3)C2)C1` (configuration not stated), the figure is 69.9%; as for `O=C(O)c1cc2c(nc1O)CC(c1cccc(Cl)c1)CC2=O` (configuration not stated), -23.7%.

Turning to `CCN1C[C@H]2CCN(C(=O)NC)CC[C@H]2S1(=O)=O`, the INHIBITION was determined as -0.813%. The value for `O=C(c1sccc1C1CC1)N1CCN(c2cnccn2)CC1` was 44%. On to `c1ccc(-c2nc(CN3CCc4c(ncn4C4CC4)C3)cs2)cc1`, for which the INHIBITION is listed as 34.1%. For `COCC1CN(S(C)(=O)=O)Cc2ncn(CC3CC3)c21` (configuration not stated), the INHIBITION is reported as -3.1%. `Cc1ccc(CN2CCC3(CC2)OC(C(=O)N(C)C)c2ccccc23)o1` (configuration not stated): the INHIBITION was found to be 34%.

As to `CC(C)c1ccc(OCC(=O)N(C)C)cc1`, the INHIBITION is -11.2%.

Regarding `Cc1ccc(CN2CCO[C@@H]3[C@@H](OCc4cccnc4)CC[C@@H]32)o1`, the INHIBITION is reported as 26.5%.

On to `CC(C)n1nc2c(cc1=O)CN(CCOc1ccccc1C#N)CC2`, for which the INHIBITION is recorded as 12.7%. As to `Cc1cc(C(F)(F)F)cc(N2C[C@@H](CN3CCOCC3)[C@@H](CO)C2)n1`, the INHIBITION was 53.2%. Consider `CNC(=O)c1cc2c(nc1N(C)C)CCN(C)CC2`, for which the INHIBITION is 13.3%. The value for `CCc1cc(CNC(=O)Nc2cc(F)ccc2N2CCCCC2)on1` was 26.6%; that for `NC(=O)N1CCCN(CC(=O)NCCc2c(F)cccc2F)CC1` was -52.1%; that for `CSCC(=O)NC(Cc1ccc(C)cc1)c1ccccn1` (configuration not stated) was 21.3%. As for `Cn1cc(CN2C[C@@H]3COC[C@]3(CNC(=O)c3ccco3)C2)cn1`, the figure is 52%.

Consider `FC1(F)CCN(Cc2ccncc2)CC12CCN(Cc1ccccn1)C2` (configuration not stated), for which the INHIBITION is recorded as 48.9%. As for `Cc1nc(C2CCCN2CC(=O)NCCOc2ccc(F)cc2)no1` (configuration not stated), the figure is 55.15%. As for `CNC(=O)CN1CCCC12CCN(C(=O)c1cccc(F)c1)CC2`, the figure is 14.9%; as for `Cn1nc(C2CCN(C(=O)c3cccs3)CC2)c2cccnc21`, 47.2%; as for `CCc1noc(C2CCCCN2C(=O)c2ccn(C3CCCC3)n2)n1` (configuration not stated), 6.32%. As to `CNC(=O)C1CN(C)CCN(CCCOc2ccccc2F)C1` (configuration not stated), the INHIBITION is recorded as 8.72%. Take `CCc1nc(CNc2ccc(C(=O)N3CCSCC3)cc2C)no1`: the INHIBITION was found to be 15.5%. Regarding `CCOCC1CN(CCOCc2ccccc2)Cc2c1cnn2C` (configuration not stated), the INHIBITION stood at -14.3%. For the compound `O=C1N(CCC2CCCCC2)CCCC1(O)CNCCc1ccccc1` (configuration not stated), the INHIBITION is recorded as 56.9%. The value for `CN(CC(=O)NCC(=O)Nc1ccc(F)cc1)Cc1cccs1` was 5.87%; that for `CCCN1CCN(Cc2cn(CCC(N)=O)c3ccccc23)CC1` was 39.8%. Regarding `O=C(Nc1ncn(Cc2cccc(Br)c2)n1)C1CCC1`, the INHIBITION is on record as 37.2%. The value for `Cc1nc(CCNC2CCN(Cc3ccccc3)C2)sc1C` (configuration not stated) was 40.5%. `CCN(CCc1ccccc1)Cn1nc(C)c2c(C)onc2c1=O`: the INHIBITION was found to be 56.1%. The value for `CC(=O)N1Cc2ccnn2CC(C(=O)NCc2cccnc2)C1` (configuration not stated) was 46.6%; that for `COc1ccc(CN2CCN(c3ncc(Cl)cn3)CC2)cc1` was 11.8%; that for `Cc1cc(C(=O)N2CC[C@H]3[C@H]2CCN3S(C)(=O)=O)c(C)o1` was 39.4%. The value for `CC(=O)Nc1cccc(CN2CCCC2C(=O)Nc2nccs2)c1` (configuration not stated) was 34.6%; that for `Cc1cnc(NCC(C)(C)N2CCOCC2)nc1` was 65.7%. The value for `Fc1cccc(Cl)c1CNCCOc1ccccn1` was 27%.

`CCO[C@@H]1CO[C@@]2(CCN(Cc3ccc4c(c3)OCO4)C2)C1`: the INHIBITION is given as 18.6%. The value for `Cc1nc(-c2ccccc2)n(CC(=O)NC2CCCCC2)n1` was 37.4%; that for `Cc1nnc(NCC2(c3ccc(Cl)cc3Cl)CCOCC2)c(C#N)c1C` was 52.9%. As for `CC(C)c1nc2c(n1C)CCN(CCCOc1ccc(C#N)cc1)C2`, the figure is -2.53%. Regarding `CSc1ccc(CN2CCCC3(CNC(=O)c4ccccc4O3)C2)cc1` (configuration not stated), the INHIBITION came to 73.7%. Regarding `CNS(=O)(=O)c1cccc(C(C)NCc2ccccc2)c1` (configuration not stated), the INHIBITION is 11.8%.
